Rows were chosen to be rich in hits. Some 21% of all compounds tested hit in one or more screens of this group.
Pf growth 96h = P. falciparum growth inhibition at 96 hour, primary screen for plastid delayed-death inhibitors; P. falciparum luciferase reporter growth, 96 h; Potency, µM (series often up to 28.7 µM), without a hit: at the top dose activity change, negative = inhibition, usual class: inhibitors; actives 6.9% (n = 320,000); AID 504834; also: potency is read from the fitted curve at half-maximal effect; % is scaled to controls: 0 for no effect and ±100 for the full control effect
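Plates of compound plus infected erythrocytes (2% hematocrit, 0.05% parasitemia final) incubate 96 hours, 37 C, 5% CO2. Detection reagent added; reduced luminescence from the parasites' luciferase reporter flags inhibition.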
NS1 inh = influenza NS1 inhibition | Potency, µM (highest dose often 46.1 µM), without a hit: at the top dose activity, positive = more growth | actives 0.4% (n = 270,000) | AID 2326; calls by dose curve; also: potency is read from the fitted curve at half-maximal effect; actives are rising curves; nearly all actives have a fitted effect of over 50% in size
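S. cerevisiae expressing influenza A NS1, grown in glucose, washed, then diluted 1:100 into pH 6.0 -URA galactose medium with 23 nl compound. Growth recovery read as OD600; NS1-free strain serves as control.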
Shiga inhibitor = inhibitors of Shiga toxin in Vero cells; Vero cells, Shiga toxin protein synthesis inhibition reporter; inhibition, % at 38.7 µM; actives 9.2% (n = 290,000); in the data active = inhibition mostly above about 28%, no sharp cut-off; inactive = mostly below about 43%; also: 0% is about no effect
CHX counter = counter-screen for Shiga toxin inhibitors: cycloheximide protein synthesis inhibition | AID 2314 | cell reporter, cycloheximide protein synthesis inhibition counterscreen | max response, % | actives 12% (n = 300,000); in the data active = max response mostly above about 13%, no sharp cut-off; inactive = mostly below about 14%; also: read at 38.3 µM for the half of the compounds with a filed dose; 0% is about no effect
Pf growth 48h = P. falciparum growth inhibition at 48 hours (one generation); P. falciparum luciferase growth in erythrocytes, 48 h; Potency, µM (doses to about 28.7 µM), for inactives: at the top dose activity change, negative = inhibition, hits mostly inhibitors; actives 5.9% (n = 310,000); also: potency is read from the fitted curve at half-maximal effect; % is scaled to controls: 0 for no effect and ±100 for the full control effect
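Luciferase-expressing parasites in RBCs, 2% Hct / 0.1% parasitemia final; RPMI 1640 + 0.5% Albumax; 37 C, 5% CO2, one generation; luminescence read-out, lower signal = inhibition.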
Numbers without * were called inactive. Unless noted, calls follow the shape of the dose curve; as a rule, active = well fitted inhibition curve with a large enough effect; inconclusive = small, poorly fitted or top-dose-only effect, or another doubt; inactive = no such curve, though single readings can be large or run the other way.

For CN(C)CCCN(Cc1cc2cc3c(cc2[nH]c1=O)OCO3)C(=S)Nc1ccccc1 the results were Pf growth 96h inconclusive, NS1 inh 3%, Shiga inhibitor 31*, CHX counter 14 and Pf growth 48h inconclusive.
O=Cc1c[nH]c2ncccc12 was read as Pf growth 96h 23%, NS1 inh -6%, Shiga inhibitor 12, CHX counter 9 and Pf growth 48h -12%.
Cn1c(=O)[nH]c(=O)c2c1nc(NCc1ccco1)n2Cc1ccccc1Cl was read as Pf growth 96h -33%, NS1 inh -3%, Shiga inhibitor -13, CHX counter 7 and Pf growth 48h -13%.
For CCOC(=O)c1c(C)oc2c1c(C(c1ccncc1)N1CCOCC1)c(O)c1ccccc12 (stereo not given) the results were Pf growth 96h -1%, NS1 inh -104%, Shiga inhibitor 100*, CHX counter 51* and Pf growth 48h inconclusive.
For COc1cc(CNc2ncc(-c3ccc(Br)cc3)n2C)cc(OC)c1OC the results were Pf growth 96h inconclusive, NS1 inh -8%, Shiga inhibitor -9, CHX counter -3 and Pf growth 48h inconclusive.
`CC(Oc1ccc(F)cc1)C(=O)Nc1cc(Cl)ccc1-n1cncn1` (stereo not given) gave Pf growth 96h 2.6µM* and Pf growth 48h 2.3µM*.
`CCOc1ccc(S(=O)(=O)Nc2ccc(C(=O)NCC(c3ccccc3)N(C)C)cc2)cc1` (stereo not given) gave Pf growth 96h 93%, NS1 inh 0%, Shiga inhibitor 2, CHX counter 12 and Pf growth 48h 5%.
`CC(C(=O)Nc1ccc(F)c(F)c1F)N(C)Cc1cccs1` (stereo not given) gave Pf growth 96h 2%, NS1 inh 2%, Shiga inhibitor -36, CHX counter 6 and Pf growth 48h 1%.
CC(C)CNC(=O)C1CCN(Cc2ccc(OCc3ccccc3)cc2)CC1 was read as Pf growth 96h 40%, NS1 inh -31%, Shiga inhibitor 79*, CHX counter 27* and Pf growth 48h 8%.
`COCCN1CN(S(=O)(=O)c2cccc(Cl)c2)c2nc3ccccc3nc21` gave Pf growth 96h inconclusive, NS1 inh 6%, Shiga inhibitor 2, CHX counter -4 and Pf growth 48h inconclusive.
For CN1CCc2c(C#N)c(N3CCCCC3)nc(NCc3ccccc3)c2C1 the results were Pf growth 96h 2.3µM*, NS1 inh -1%, Shiga inhibitor -15, CHX counter -5 and Pf growth 48h inconclusive.
COC(=O)Nc1ccc(SCC(=O)c2ccccc2)cc1 was read as Pf growth 96h 35%, Shiga inhibitor 62*, CHX counter 51* and Pf growth 48h 31%.
COc1ccc(-c2ccc(SCC(=O)N3CC(=O)Nc4ccccc43)nn2)cc1 was read as Pf growth 96h -15%, NS1 inh 3%, Shiga inhibitor 35*, CHX counter 21* and Pf growth 48h -11%.
NC(=O)[C@@H]1CCCN1C(=O)c1cc(COc2ccc(F)cc2F)on1 was read as Pf growth 96h 54%, NS1 inh 10%, Shiga inhibitor 19, CHX counter 21 and Pf growth 48h 62%.
`CC(=O)N1CCN(C(c2ccccc2)c2ccccc2)CC1` gave NS1 inh -6%.
Screening CCOC(=O)c1c(C(=O)OCC)c(C)n(CCc2ccccc2)c1C returned Pf growth 96h 9.3µM*, NS1 inh -34%, Shiga inhibitor -5, CHX counter -4 and Pf growth 48h inconclusive.
Screening Cc1ccc2[nH]c3c(c2c1)CCc1cn[nH]c1-3 returned Pf growth 96h 23%, NS1 inh -30%, Shiga inhibitor 28*, CHX counter 25* and Pf growth 48h inconclusive.
C/C(=N\NC(=O)c1c(Cl)cnn1C)c1cccnc1 was read as Pf growth 96h 7%, NS1 inh -1%, Shiga inhibitor 56*, CHX counter 39* and Pf growth 48h 48%.
`O=C(COC(=O)c1cccnc1Cl)c1cccc(Cl)c1` gave Pf growth 96h -14%, NS1 inh -4%, Shiga inhibitor 39* and CHX counter 34*.
Screening COc1ccc(Cl)cc1NC(=O)CN1CCN(S(=O)(=O)N2CCOCC2)CC1 returned Pf growth 96h 9%, NS1 inh -11%, Shiga inhibitor 15, CHX counter -3 and Pf growth 48h -26%.
`CCC1CN(C(=O)NCc2ccc(F)cc2)c2cc(C)ccc2O1` (stereo not given) gave Pf growth 96h inconclusive, NS1 inh -5%, Shiga inhibitor -4, CHX counter 2 and Pf growth 48h -1%.
CC1OC(OC2CCC3(C)C(CCC4C3CC(O)C3(C)C(C5=CC(=O)OC5)CCC43O)C2)CC(O)C1OC1CC(O)C(OC2CC(O)C(OC3OC(CO)C(O)C(O)C3O)C(C)O2)C(C)O1 (stereo not given) was read as Pf growth 96h inconclusive, Shiga inhibitor -15, CHX counter -7 and Pf growth 48h -17%.
`Cc1nn(C(=O)c2cc3sccc3[nH]2)c(C)c1C` gave Pf growth 96h 29%, NS1 inh -2%, Shiga inhibitor 92*, CHX counter 43* and Pf growth 48h 79%.
For COc1ccccc1NC(=O)CC(NCc1ccccc1)C(=O)O (stereo not given) the results were Pf growth 96h 2.6µM*, NS1 inh 8%, Shiga inhibitor 3, CHX counter -1 and Pf growth 48h 2%.
`CC(=O)N[C@H](C(=O)N[C@@H](C)C(=O)N[C@H](C#N)CC(=O)O)C(C)C` gave Pf growth 96h 0% and Pf growth 48h 5%.
Screening COc1ccc(-c2noc(CSc3nnc(CCc4ccccc4)n3-c3ccccc3)n2)cc1OC returned NS1 inh -18%, Shiga inhibitor -4, CHX counter 0 and Pf growth 48h inconclusive.
CCCCCCCn1c(=N)n(CC(O)c2ccco2)c2ccccc21 (stereo not given) was read as Pf growth 96h inconclusive, NS1 inh -2%, Shiga inhibitor -8, CHX counter -1 and Pf growth 48h 4.1µM*.
`CCCCCNCc1ccc(OCc2ccc(Cl)nc2)c(OC)c1` gave Pf growth 96h inconclusive, NS1 inh -3%, Shiga inhibitor 10, CHX counter 0 and Pf growth 48h inconclusive.
For COc1cc(/C=C2\SC(N)=NC2=O)ccc1OCC(=O)Nc1ccccc1C the results were Pf growth 96h 5.2µM* and Pf growth 48h 5.9µM*.
Cc1ccc(OP(=O)(Oc2ccc(C)cc2)N2C=Cc3ccccc3[C@H]2C#N)cc1 was read as NS1 inh -8%.
Screening CC(=O)c1ccc(Nc2ccc(-c3ccccc3C)nn2)cc1 returned Pf growth 96h 10%, NS1 inh -10%, Shiga inhibitor 107*, CHX counter 55* and Pf growth 48h -8%.
